In PubChem BioAssay AID1851 (National Center for Advancing Translational Sciences (NCATS), 2009):
About 2,600 (16%) of roughly 16,000 compounds were called active. About 20% were inconclusive and are not listed. The list is a sample of the results. Unmarked numbers belong to inactive results. Calls follow the shape of the dose curve; as a rule, active = well fitted curve in the direction sought with a large enough effect; inconclusive = small, poorly fitted or top-dose-only effect, or effect the other way; inactive = no such curve, though single readings can be large or run the other way.

Target: Cytochrome P450 2D6 (Homo sapiens) (UniProt P10635)
Experiment: Cytochrome panel assay with activity outcomes
Settings: recombinant CYP, pro-luciferin dealkylation, luminescence, p450-cyp2d6; series mostly up to 57.1 µM; activity, negative = inhibition: at the top concentration
% is scaled to controls: 0 for no effect and ±100 for the full control effect.

Sequence of Cytochrome P450 2D6 (Homo sapiens) (P10635 whole entry, looked up): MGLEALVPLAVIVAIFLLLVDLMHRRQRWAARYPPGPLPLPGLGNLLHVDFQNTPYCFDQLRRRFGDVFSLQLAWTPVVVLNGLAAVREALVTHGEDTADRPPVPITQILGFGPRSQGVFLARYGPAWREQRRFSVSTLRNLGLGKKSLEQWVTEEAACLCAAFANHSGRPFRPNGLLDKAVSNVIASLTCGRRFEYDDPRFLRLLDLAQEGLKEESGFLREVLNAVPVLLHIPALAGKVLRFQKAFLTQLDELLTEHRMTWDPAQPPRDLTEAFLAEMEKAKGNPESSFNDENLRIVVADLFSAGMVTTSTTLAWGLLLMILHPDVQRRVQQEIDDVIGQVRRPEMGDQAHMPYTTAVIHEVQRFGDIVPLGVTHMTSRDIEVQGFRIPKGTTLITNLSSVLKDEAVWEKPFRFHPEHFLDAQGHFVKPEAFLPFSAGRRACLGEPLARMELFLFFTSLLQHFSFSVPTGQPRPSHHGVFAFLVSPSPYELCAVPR

Compound | AC50 | activity, negative = inhibition
COCCn1c(=O)c(-c2cccs2)nc2cnc(Oc3ccc(OC)cc3)nc21 | – | -3.23%
CCCCCN=c1ccn(Cc2ccccc2)c2ccccc12 | 10 µM (active) | –
CCn1c(C)nc2cc(C(=O)NNS(=O)(=O)c3ccccc3F)ccc21 | – | -5.81%
COc1ccc2nc(/N=C\N(C)C)sc2c1 | – | -10.1%
CCC(CC)c1nnc(NC(=O)c2cccc(S(=O)(=O)N3CCc4ccccc43)c2)s1 | – | -2.53%
CC(=O)OCc1c(C(F)(F)F)nn(C)c1Sc1ccccc1 | – | -12.7%
Cc1nnc(N(C)C(=O)c2ccccn2)s1 | – | -0.12%
COc1cccc([C@@H]2Oc3ccc(Br)cc3C(=O)[C@H]2O)c1 | 3.16 µM (active) | –
CC(=O)Nc1ccc(N2C(=O)CC(c3ccccc3)CC2=O)cc1 | – | -0.454%
COc1ccc(-n2c(=O)cnc3cnc(Oc4ccccc4)nc32)cc1 | – | -3.04%
Cn1cc(C(=O)OCC2CCN(CCNS(C)(=O)=O)CC2)c2ccccc21 | – | -4.93%
CN1/C(=C/C=C(/C#N)C(N)=O)C(C)(C)c2ccccc21 | – | -25.7%
CC(=O)NCCNc1ccnc(-c2ccccc2C)n1 | – | -10.3%
COc1cccc(-n2ccnc2SCC(=O)Nc2nccs2)c1 | 12.6 µM (active) | –
CCn1c2ccccc2c2cc(/C=N/n3cn[nH]c3=S)ccc21 | – | -7.55%
CCOC(=O)C1CCCN(c2ncnc3c2cnn3-c2cccc(C)c2)C1 (stereo not given) | – | -19.6%
Cc1ccc(C(=O)COC(=O)CNC(=O)Cc2ccccc2)cc1[N+](=O)[O-] | – | -10.1%
CCC(C)OC(=O)C1=C(C)NC(=O)CC1c1ccccc1OC (stereo not given) | – | -6.88%
CC(=O)Nc1ccc(S(=O)(=O)c2ccc(N)cc2)cc1 | – | -1.48%
O=C(O)CCC(O)=C1S(=O)(=O)OCCOS1(=O)=O | – | -8.4% [at 11.4 µM]
COc1ccccc1-c1cncnc1NCCc1cnc[nH]1 | 10 µM (active) | –
COc1ccc(C(=S)Nc2ccccc2)cc1 | – | -50.9%

Compound | AC50 | activity, negative = inhibition
COC(=O)c1ccccc1OCC(=O)N1CCN(c2ccc(Cl)cc2)CC1 | – | -8.14%
Cc1cc(N)n(-c2ccc3ccccc3c2)n1 | – | -17.4%
Cc1ccc(C(=O)Oc2cc(C)n(C)c(=O)c2)cc1 | – | -3.57%
CN(c1ccc(C(=O)NCc2ccccn2)cc1)S(C)(=O)=O | – | 0.808%
COCCN1CN=C(Nc2nc3ccccc3o2)NC1 | – | 12%
CCOC(=O)c1nnn(-c2nonc2N)c1-c1ccccc1 | – | 5.69%
N#Cc1nc(-c2ccc(OCc3ccccc3)cc2)oc1NCCN1CCOCC1 | – | -19.7%
CC(C)C(=O)Nc1cc2c(cc1C(=O)c1ccccc1)OCCO2 | – | -1.98%
O=C(CCc1nc(-c2ccccc2)c(-c2ccccc2)o1)OCc1ccc(Cl)cc1 | – | -26.9%
CC(C)(CO)N1CCN(C(=S)Nc2ccccc2)CC1 | – | -13.1% [at 11.4 µM]
CCOC(=O)c1c(NC(=O)c2ccc(S(=O)(=O)N3CCOCC3)cc2)sc2c1CCN(C)C2 | – | -15.6%
CCOC(=O)Cn1c(-c2ccccc2)nc2ccccc2c1=O | – | -14.6%
CCC(C)(C(=O)NC1CCCC1)N(Cc1ccco1)C(=O)c1ccccn1 (stereo not given) | – | 17.4%
CCN(Cc1ccccc1)Cc1cccc([N+](=O)[O-])c1 | 0.794 µM (active) | –
Cc1ccc(-n2nnnc2-c2cnc3ccc(Cl)cc3c2-c2ccccc2)cc1 | – | -3.88%
Nc1ccc(N=Nc2c(S(=O)(=O)O)cc3ccccc3c2S(=O)(=O)O)cc1 | – | 8.88% [at 11.4 µM]
Cc1ccc(Nc2nc(Cl)nc(N(C)C#N)n2)cc1 | – | 1.15%
CC(C)CC(c1nnnn1C(C)C)N1CCN(c2ccccc2)CC1 (stereo not given) | – | 2.41%
O=S(=O)(c1ccc(Cl)cc1)c1cnc(-c2cccnc2)nc1-c1ccccc1 | – | -0.701%
CC(=O)c1cc2c(cc1NC(=O)CCCC(=O)O)OCO2 | – | 4.35%
CCCc1cc2c(=O)c(-c3ccc4c(c3)OCCO4)coc2cc1OC(=O)c1ccco1 | – | -18.9%
O=C(Nn1cnc2ccccc2c1=O)c1ccc(F)cc1Cl | 28.2 µM (active) | –

Compound | AC50 | activity, negative = inhibition
Clc1ccc(C(c2nnnn2C2CCCC2)N2CCN(Cc3ccncc3)CC2)cc1 (stereo not given) | 1.26 µM (active) | –
Cc1noc(NS(=O)(=O)c2cccc3c(N(C)C)cccc23)c1C | – | -6%
CC(C)(C)c1ccc(OCC(=O)NNC(=O)Cc2cccs2)cc1 | – | -9.25%
COc1cccc(-c2ccc3ncnc(NCc4cccs4)c3c2)c1 | 10 µM (active) | –
CS(=O)(=O)c1ccc(/C=N\NC(N)=S)cc1 | – | 9.53% [at 11.4 µM]
Cc1cccc(C(=O)NN(C)c2nc(-c3ccccc3)nnc2C(F)(F)F)c1 | – | -4.32%
O=[N+]([O-])c1ccc2nc(-c3ccc(Cl)cc3)n(OCc3ccccc3)c2c1 | – | -6.03%
COCCNC(=O)c1sc2nc(-c3ccccc3)cn2c1C | – | -5.78%
COc1cc(/C=N/NC(=O)c2cccnc2)ccc1OC(=O)c1ccco1 | – | -4.37%
CSc1ccccc1NC(=O)CSCc1ccc(C)cc1 | 14.1 µM (active) | –
COc1cc(OC)cc(C(=O)NCC(=O)OC2CCOC2=O)c1 (stereo not given) | – | -8.8%
CCOC(=O)c1sc(=S)n(-c2cccc(C(F)(F)F)c2)c1SC | – | 11.7%
OCCCCNCc1ccc(OCc2ccccc2Cl)cc1 | 3.55 µM (active) | –
CCC(=O)c1ccc(OCC(O)CN(CCc2ccccc2)Cc2ccccc2)cc1 (stereo not given) | 1 µM (active) | –
C[C@H](N)C(=O)OC(C)(C)Cc1ccc(Cl)cc1 | 12.6 µM (active) | –
CCCCCCc1nc2ccccc2c(=O)n1NC(=O)c1c(O)c2c(n(CC(C)C)c1=O)CCCC2 | – | 22.7%
CC(C)(N=NC(C)(C)C1=NCCN1)C1=NCCN1 | – | 6.75% [at 11.4 µM]
Oc1ccc(CNCc2ccccc2)c2cccnc12 | 1.58 µM (active) | –
c1ccc(Cc2nnc(Sc3ccccc3)c3ccccc23)cc1 | – | -66.9%
Cc1ccc(CSc2nnc(C(F)(F)F)n2Cc2ccc(F)cc2)cc1 | – | -29.3%
Cc1ccc(C(=O)NNC(=O)CSc2nnc3c(n2)[nH]c2ccc(F)cc23)cc1 | – | -8.95%
